# The campaign covered roughly 190,000 compounds. About 3,500 (1.8%) were called active.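 How the source made its calls: active means inhibition above a set limit, 3 SD over mean compound inhibition (cut at about 8.4% in these data); inactive means the rest.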 This excerpt belongs to a sample that is enriched for actives.
# Test: inhibitors of the yeast RAM network, primary screen, dse1pr::URA3 reporter, 5-FOA selection (AID 868);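 further: 0% = DMSO-only wells with no growth and 100% = 10 µM 1-NA-PP1 full growth; inhibition rescues growth on 5-FOA so higher OD means more RAM inhibition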
# Conditions: S. cerevisiae dse1pr::URA3 reporter, 5-FOA growth OD615, 2 d; at 50 µM; stronger effect = higher value; analog-sensitive cbk1-as2 kinase mutant strain
row,SMILES,inhibition
1,CCOC(=O)c1cnc(-n2nc(C)cc2C)nc1-n1nc(C)cc1C,1.58% (inactive)
2,COc1ccc2c(CC(=O)OCC(=O)Nc3ccccc3[N+](=O)[O-])coc2c1,10% (active)
3,COC(=O)CCSc1cc([N+](=O)[O-])cc2c1c(C1OCCS1)nn2-c1ccccc1 (configuration not stated),17.6% (active)
4,O=S(=O)(Nc1ncccn1)c1ccc(NS(=O)(=O)c2cccc(Cl)c2Cl)cc1,1.52% (inactive)
5,COc1ccc(-n2cnc3cc(C(=O)NC4CCCC4)ccc32)cc1,-0.87% (inactive)
6,COc1ccc2c(CC(=O)Nc3nnc(C4CC4)s3)coc2c1,3.72% (inactive)
7,CCOc1cc(NS(=O)(=O)c2ccc(OC)cc2)c(OCC)cc1NC(C)=O,3.5% (inactive)
8,CCCNC(=O)OC[C@H]1O[C@H](CCO/N=C/[C@@H](NS(=O)(=O)c2ccc(C)cc2)[C@H](C)/C=C/CC(=O)OC)C=C[C@@H]1Oc1ccc(OC)cc1,14.8% (active)
9,CCO/N=C(/C)c1c(O)cc(-c2ccccc2)n(-c2ccccc2)c1=O,4.11% (inactive)
10,CCOC(=O)Cc1csc(SCC(=O)NC(C)C23CC4CC(CC(C4)C2)C3)n1 (configuration not stated),0.91% (inactive)
11,COc1ccc(C(=O)NNS(=O)(=O)c2ccc(C)cc2)cc1,1.12% (inactive)
12,CCOC(=O)/C(C#N)=C/c1ccc(N2CCN(Cc3ccccc3)CC2)cc1,-1.52% (inactive)
13,COc1cccc(/C=N/NC(=O)CNC(=O)c2ccc(S(=O)(=O)N3CCOCC3)cc2)c1OC,1.56% (inactive)
14,Cc1c(NS(=O)(=O)c2ccc(NC3CCCC3)c([N+](=O)[O-])c2)c(=O)n(-c2ccccc2)n1C,4.03% (inactive)
15,Cc1cccc(N2C(=O)C3C(c4ccccc4)OC4(C(=O)c5ccccc5C4=O)C3C2=O)c1 (configuration not stated),10.5% (active)
16,CC(O)C(NS(=O)(=O)c1ccc(Cl)cc1)C(=O)OCc1cc([N+](=O)[O-])cc2c1OCOC2 (configuration not stated),14.1% (active)
17,O=C(Nn1cnc2ccccc2c1=O)c1ccccc1,1.22% (inactive)
18,O=C(N/N=C/c1ccc(OCc2ccccc2)cc1)c1ccc(O)cc1,1.57% (inactive)
19,CC(=O)c1ccc(N2CCN(C(=O)c3ccc4nc[nH]c4c3)CC2)cc1,2.3% (inactive)
20,Cc1csc(NC(=O)c2ccc(-c3ccc(Cl)cc3Cl)o2)n1,0.54% (inactive)
21,COCc1c(N)c(C)nc(Cl)c1C#N,0.6% (inactive)
22,COc1ccc2nc(Nc3nc(-c4cc5ccccc5oc4=O)cs3)sc2c1,3.98% (inactive)
23,CCc1ccccc1NC(=O)Cc1cn(C)c2ccccc12,1.88% (inactive)
24,CCc1c(C)sc(NC(=O)/C=C/c2ccc3c(c2)OCO3)c1C(=O)OC,2.35% (inactive)
25,CCOc1ccc(NC(=S)N2CCCCCC2)cc1,0.12% (inactive)
26,COC(=O)Cc1ccc(N(Cc2ccccc2F)S(=O)(=O)c2ccc(Br)cc2)cc1,6.05% (inactive)
27,O=C(NC(=S)Nc1ccc(S(=O)(=O)N2CCOCC2)cc1)c1ccccc1[N+](=O)[O-],3.57% (inactive)
